The list is not random: actives were taken first. Their share in the collection is about 3.8%.
tim10-1 inh – inhibits growth of tim10-1 mutant yeast; 330,000 tested, 2.2% active; AID 463190; inhibition, % at 20 µM; S. cerevisiae tim10-1 ts strain growth, BacTiter-Glo, 24 h;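 active means inhibition of at least 40%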;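 further: mutant grown at 25 °C; 0% = DMSO wells with yeast and 100% = wells holding no yeast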
NALP3 yeast inh – inhibitors of NALP3 inflammasome in yeast; 330,000 tested, 0.39% active; Yeast reconstituted NLRP3/ASC/caspase-1, beta-gal luminescence, 24 h; inhibition, % at 10 µM;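 active means inhibition of 50% or more; inactive means inhibition below 50%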;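 further: plate controls were induced DMSO wells for no effect and uninduced yeast grown without galactose for full effect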
tim23-1 inh – tim23-1 yeast growth inhibition; AID 463212; S. cerevisiae tim23-1 growth, BacTiter-Glo luminescence, 24 h; inhibition, % at 20 µM; 330,000 tested, 1.3% active;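 active means growth inhibition of the mutant yeast at or above 50%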;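 further: temperature-sensitive mutant grown at 25 °C; plate controls were DMSO-treated mutant yeast for no effect and medium wells lacking yeast for full effect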
Yeast superoxide – caloric restriction mimetics inhibiting age-related superoxide in yeast; S. cerevisiae aged cells, superoxide DHE fluorescence; stronger effect = lower value; superoxide response (% of plate mean), % at 10 µM; 330,000 tested, 0.18% active;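 active means superoxide response under a set limit, about three screen SD below normal, cut at about 65% in these data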;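 further: yeast aged for seven days with compound at 30 °C before DHE staining; 100% = average MFI of all compound-treated wells on the plate with controls excluded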
TIM10 inh – TIM10 yeast growth inhibition; S. cerevisiae TIM10 strain growth, BacTiter-Glo luminescence, 24 h; inhibition, % at 10 µM; 330,000 tested, 1.4% active; AID 463195;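 active means inhibition of 40% or more at the single tested concentration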;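 further: wild-type TIM10 isogenic control strain grown at permissive 25 °C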
Superoxide pick – confirmation of caloric restriction mimetics inhibiting yeast age-related superoxide. shares compounds with Yeast superoxide. S. cerevisiae aging, superoxide DHE fluorescence; stronger effect = lower value. superoxide response (% of plate), % at 10 µM. 850 tested, 1% active. AID 434994;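 active means superoxide signal below 65% of the plate average of sample wells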;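 further: cells aged with compound for 7 days at 30 degrees C before staining; 100% equals mean DHE fluorescence of all compound wells on the plate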
DHE counter – DHE fluorescence interference, counter-screen artifact. AID 435000. shares compounds with Yeast superoxide. S. cerevisiae BY4741, flow cytometry; stronger effect = lower value. fluorescence response, % at 10 µM. 850 tested, under 10 active;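 active means fluorescence response below 15%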;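 further: percent of the mean fluorescence averaged over all compound wells on the plate; lower means stronger quenching of DHE signal or ROS scavenging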
Active calls of the source: *; · = not tested or not shown.

SMILES | tim10-1 inh | NALP3 yeast inh | tim23-1 inh | Yeast superoxide | TIM10 inh | Superoxide pick | DHE counter
CC(C)(C)c1ccc(NS(=O)(=O)c2ccc(N)cc2)cc1 | 14.9 | -0.4 | 28.3 | 92.6 | 3.2 | 131.2 | 118.9
CC(=O)Oc1ccc2nc(/C=C/c3ccccc3)oc(=O)c2c1 | 3.9 | 33.0 | 24.5 | 89.8 | 32.8 | · | ·
O=C(COC(=O)CNC(=O)C1CCCCC1)Nc1ccc(Cl)cn1 | 17.4 | 0.2 | 0.1 | 105.1 | 7.4 | · | ·
O=C(NC(Cc1ccccc1)C(=O)O)/C(=C/c1ccccc1)NC(=O)c1ccccc1 (stereo unspecified) | 6.1 | 4.2 | 1.4 | 64.6* | -3.4 | 106.6 | 99.0
CCC(CO)Oc1cc(NCc2ccc(O)cc2)c2ncn(C(C)C)c2c1 (stereo unspecified) | -18.3 | 7.7 | -3.9 | 64.9* | -1.5 | 82.6 | 91.2
C=CCNC(=S)NCC | 0.7 | 6.8 | 3.1 | 65.1* | -0.2 | 97.8 | 96.5
COc1ccc(OCCOC(=O)c2cccs2)cc1 | 8.9 | 30.7 | -6.5 | 98.0 | -9.8 | · | ·
O=C(CN1CCN(c2ccccn2)CC1)Nc1ccc(F)cc1 | -0.4 | 10.2 | 12.3 | 97.5 | 7.2 | 96.1 | 90.6
CC(C)NC(=O)c1ccc(C(C)C)cc1 | · | · | · | 52.0* | · | 108.0 | 105.6
CCOC(=O)C1=CN(Cc2cccc(F)c2)S(=O)(=O)N(C)C1c1ccccc1 (stereo unspecified) | 16.7 | · | 49.1 | 96.5 | -4.9 | · | ·
S=C(N/N=C/c1ccc2c(c1)OCO2)NC1CC2CCC1C2 (stereo unspecified) | 9.2 | 2.0 | 21.5 | 97.5 | 27.2 | · | ·
Cc1ccc(-n2c(O)c(C=Nc3ccc4c(c3)OCO4)c3ccccc3c2=O)cc1C | 6.5 | -2.6 | -40.4 | 130.6 | -6.2 | · | ·
O=C(NN=C1CCCCCC1)c1cn(-c2ccccc2)nc1-c1ccccc1 | 37.3 | 10.6 | 34.5 | 63.9* | 19.5 | 126.3 | 102.7
Nc1ccc(S(N)(=O)=O)cc1 | -10.1 | -2.3 | · | 97.1 | 4.7 | · | ·
CN(C)S(=O)(=O)c1ccc(Cl)c(NC(=O)CN2CCN(c3ccccn3)CC2)c1 | -7.8 | 4.0 | -2.1 | · | 9.2 | 98.3 | 96.5
CN(C(=O)CSc1nnnn1-c1ccccc1)C1CCS(=O)(=O)C1 (stereo unspecified) | -0.1 | 6.6 | 10.3 | 96.0 | 2.1 | · | ·
C=CCSc1nnc(NC(=O)c2nc(SCC)ncc2Cl)s1 | 27.1 | 9.9 | 35.3 | 120.7 | 24.0 | · | ·
O=C(Nc1ccccc1)/C(=C/c1cccnc1)NC(=O)c1ccco1 | 11.5 | -6.2 | -5.5 | 61.8* | 6.1 | 113.2 | 100.7
Cc1ccccc1NC1=CC(=O)CC(C)(C)C1 | 13.7 | 9.0 | -9.2 | 115.3 | -4.9 | · | ·
CCn1c2ccccc2c2cc(N)ccc21 | 20.7 | 23.5 | 13.1 | 99.2 | 10.1 | 95.8 | 96.4
Cc1cc(Br)ccc1NC(=O)CNC(=O)Cc1ccc(S(=O)(=O)N2CCOCC2)s1 | -10.1 | 7.0 | -3.9 | 110.7 | -4.3 | · | ·
COc1cc2c(cc1OC)CN(C(=O)/C=C/c1cc(OC)c(OC)c(OC)c1)CC2 | 33.1 | 3.4 | 7.2 | 63.4* | -6.0 | 97.4 | 98.4
Cc1nc(C)c(C(=O)O)c(-c2ccsc2)c1C(=O)O | -4.4 | 4.9 | 4.7 | 60.9* | 35.7 | 102.6 | 90.5
CC(C)(C)c1ccc(/C=N/Nc2nncn2N)cc1 | 20.7 | 18.0 | -10.2 | 99.1 | 9.9 | · | ·
O=C(Nc1ccc(F)c(F)c1)c1ccc(F)c(S(=O)(=O)N2CCOCC2)c1 | 14.8 | -9.4 | 8.6 | 56.0* | 4.8 | 120.4 | 110.0
SMILES | tim10-1 inh | NALP3 yeast inh | tim23-1 inh | Yeast superoxide | TIM10 inh | Superoxide pick | DHE counter
CCCN1CCN(c2ncnc3scc(C4COc5ccccc5O4)c23)CC1 (stereo unspecified) | 30.5 | -4.4 | 23.7 | 95.6 | 1.0 | · | ·
Cc1ccc(S(=O)(=O)NCC(=O)NCC(=O)N2CCC(C)CC2)cc1 | -7.3 | 3.1 | -7.1 | 102.3 | -1.5 | · | ·
COc1cc(/C=C(/C#N)c2nc3ccccc3[nH]2)ccc1OCc1ccc(C(=O)O)o1 | 13.5 | 12.5 | 14.0 | 107.3 | 4.8 | · | ·
N#CCc1nn(-c2ccccc2)c2ncnc(N)c12 | -2.5 | 10.4 | 8.9 | 88.2 | 13.8 | 102.2 | 103.1
CC1CCc2cc(F)ccc2N1C(=O)c1cccnc1 (stereo unspecified) | -12.6 | 15.3 | -4.0 | 88.8 | -1.0 | · | ·
CCOc1ccccc1NC(=O)NCc1ccc(F)cc1 | 19.3 | 19.6 | 12.7 | 64.5* | 9.7 | 103.8 | 110.9
Cc1cccc(CN2C(=O)CCSc3ccc(Cl)cc32)c1 | 22.9 | -21.3 | 4.2 | 65.4* | -2.5 | 84.4 | 96.3
O=C(CN1CCN(c2ccccn2)CC1)Nc1ccc(F)c(F)c1 | -7.6 | 7.0 | 7.0 | 95.9 | -7.9 | 90.2 | 88.2
COc1ccc(C(=O)NCCS(=O)(=O)NCc2ccccc2)cc1 | 6.7 | 24.7 | 6.4 | 77.3 | 0.8 | · | ·
Cc1cc(C)n2nc(SCC(=O)Nc3c(C)n(C)n(-c4ccccc4)c3=O)nc2n1 | 5.1 | -6.5 | 10.1 | 85.1 | 8.9 | · | ·
Cc1ccc(CS(=O)(=O)c2ccc(C(=O)N3CCCCC3)cc2[N+](=O)[O-])cc1 | 23.9 | 24.4 | 24.3 | 99.5 | 19.2 | · | ·
CC1C(=O)N(Cc2ccccc2F)c2ccccc2N1C(=O)c1c(F)cccc1F (stereo unspecified) | 19.0 | 9.3 | 26.9 | 65.3* | -9.7 | 92.2 | 98.5
CC(C)=NNC(=O)c1c(O)c2ccccc2[nH]c1=O | -38.2 | 37.9 | 28.4 | 62.1* | 24.2 | 83.0 | 94.4
Cc1cc(C)c(NC(=O)CN2CCN(c3ccccn3)CC2)c(C)c1 | 4.4 | 7.8 | 10.5 | 98.9 | -2.3 | 104.9 | 100.6
CSCCC(NC(=O)c1ccccc1Br)C(=O)NCc1ccc(F)cc1 (stereo unspecified) | 10.9 | -2.3 | 9.1 | 23.1* | -3.6 | 88.4 | 108.8
CC(=O)CSc1nc2ccc(Nc3nc(N4CCOCC4)nc(N4CCOCC4)n3)cc2s1 | 27.4 | 7.7 | 31.8 | 59.6* | 7.6 | 100.8 | 103.1
CC(=O)Nc1ccc2c(c1)nc(C)n2-c1ccccc1 | -9.3 | 21.7 | -6.9 | 90.8 | -6.0 | · | ·
CCn1c(C(C)NC(=O)c2ccc(OC)c(OC)c2)nc2ccccc21 (stereo unspecified) | 20.6 | 1.9 | 11.3 | 102.8 | -16.9 | · | ·
NC1=C(c2ccccc2)C(=O)NC1=O | 11.1 | 13.3 | 0.3 | 36.6* | -6.6 | 99.1 | 106.2
Nc1ccc(S(=O)(=O)Nc2ccc(S(N)(=O)=O)cc2)cc1 | -2.6 | 13.0 | 9.0 | 97.2 | 7.2 | 117.8 | 105.4
O=C(N/N=C/c1ccc(F)cc1)c1cc(-c2ccc3c(c2)OCO3)n[nH]1 | 3.1 | -1.8 | 9.9 | 64.0* | 12.2 | 105.4 | 94.5

Compound activity: PubChem, several laboratories
